Results as given in PubChem BioAssay AID1240 (Sanford-Burnham Center for Chemical Genomics, 2008).
Screen size: about 50,000 compounds; about 800 (1.6%) showed an effect of 50% or more. The sample holds strong results, similar compounds and a random draw of the others, so the mix is not that of the screen.

biological target: Bcl-2-like protein 10 (Homo sapiens) (UniProt Q9HD36); experiment: TR3 peptide-Bcl-B binding displacers, biochemical primary FP assay, phenotype converters (AID 1240); details: GST-Bcl-B / FITC-TR3 peptide fluorescence polarization; stronger effect = higher value; compound at 3.75 mg/L;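 note: 0% = Bcl-B with tracer peptide and DMSO and 100% = tracer peptide lacking Bcl-B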
Sequence (Q9HD36 whole entry, looked up): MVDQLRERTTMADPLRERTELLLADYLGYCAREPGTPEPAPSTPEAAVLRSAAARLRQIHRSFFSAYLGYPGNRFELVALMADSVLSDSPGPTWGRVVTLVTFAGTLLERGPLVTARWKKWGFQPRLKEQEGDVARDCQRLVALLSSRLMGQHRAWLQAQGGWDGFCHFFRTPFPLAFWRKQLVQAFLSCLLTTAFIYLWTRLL

Row | Structure (SMILES) | displacement
1 | COc1ccccc1OCC(=O)Nc1ccc2c(c1)OCCO2 | 2.2%
2 | COc1cccc(-c2nnc(-c3ccncc3)o2)c1 | 6.6%
3 | O=C(NCCNc1ccc(Cl)cc1[N+](=O)[O-])c1ccccc1F | -0.6%
4 | CCc1nn2c(N)c(C=C3C=CC(=O)C=C3)c(=O)nc2s1 | 1.9%
5 | O=S(=O)(Nc1nc2ccccc2nc1Nc1cccc(O)c1)c1ccc(Cl)cc1 | 7.1%
6 | CCOc1ccc(/C=C2/SC(NC(C)=O)=NC2=O)cc1 | 132%
7 | CN1C(=O)NC(=O)/C(=C/c2ccc(-c3ccc(F)cc3)o2)C1=O | 123%
8 | CCOn1c(=O)c(C)[n+]([O-])c2ccccc21 | 14.9%
9 | C=CCc1ccccc1OCCn1cc(C=C2C(=O)NC(=O)NC2=O)c2ccccc21 | -6.7%
10 | O=C(Nc1ccccc1)/C(=C\c1cccc(Br)c1)NC(=O)c1ccccc1 | 4.5%
11 | O=C(CN(c1cccc([N+](=O)[O-])c1)S(=O)(=O)c1ccccc1)NCC1CCCO1 (configuration not stated) | -4.4%
12 | COc1ccc(/C=C/C(=O)NC(C)Cc2ccccc2)cc1OC (configuration not stated) | -5.6%
13 | COc1ccccc1N1C(=O)/C(=C/c2ccc(N(C)C)cc2)SC1=S | -8.2%
14 | CCOc1cccc(/C=C2/SC(=S)NC2=O)c1O | 5.7%
15 | Cc1cc(C)cc(N2C(=O)NC(=O)/C(=C\c3ccc(F)cc3)C2=O)c1 | 7.7%
16 | CCN1C(=O)/C(=C\c2cn(CCOc3ccccc3)c3ccccc23)SC1=S | 20.9%
17 | O=C(Cc1ccc(Cl)cc1)Nc1ccc(Cl)cn1 | 8.8%
18 | O=C(O)CCCCCN1C(=O)C(O)=C(C(=O)/C=C/c2ccccc2)C1c1ccc([N+](=O)[O-])cc1 (configuration not stated) | -4.6%
19 | Cc1ccc(-c2cc(NC(=O)c3ccc(Cl)cc3Cl)n[nH]2)cc1 | 9.9%
20 | COc1ccc(C2=C/C(=C/c3ccc(Cl)cc3)C(=O)O2)cc1 | -4.1%
21 | CS(=O)(=O)N(CC(=O)Nc1ccc(Cl)cc1)c1ccc(Br)cc1 | 3.3%

Row | Structure (SMILES) | displacement
22 | CCOc1ccc(/C=C2\SC(=S)N(CCC(=O)Nc3cccnc3)C2=O)cc1 | 77%
23 | Cc1ccc(C2/C(=C(\O)c3ccccc3)C(=O)C(=O)N2CCCC(=O)O)cc1 (configuration not stated) | 1.4%
24 | Cc1c(NC(=O)/C=C/c2cn(-c3ccccc3)nc2-c2ccc(F)cc2)c(=O)n(-c2ccccc2)n1C | 12.2%
25 | CC(=O)Nc1ccccc1NC(=O)c1ccc(Cl)cc1 | 11.4%
26 | Cc1ccccc1OCCn1cc(/C=C2/SC(=S)N(C)C2=O)c2ccccc21 | 11.6%
27 | Cc1occc1C(=O)Nc1ccc(C(=O)O)cc1 | -1.9%
28 | COC(=O)C1=C(C)N(c2ccccc2F)C(=O)/C1=C\c1ccccc1F | 112%
29 | COc1cc(/C=C2/C(=O)NC(=O)N(c3cccc(C)c3)C2=O)ccc1OCCOc1ccccc1 | 19%
30 | Nc1c(C(=O)c2ccc(Cl)cc2)sc2nc(-c3ccccc3)ccc12 | -3.6%
31 | O=C(Nc1ccccc1)Nc1nnc(Cc2cccc(Br)c2)s1 | 1.9%
32 | O=C(Nc1cc(Br)cc2cccnc12)c1ccc(Cl)cc1 | -7.2%
33 | O=C(CSc1nc2sc3c(c2c(=O)[nH]1)CCCC3)NCc1ccco1 | 59.8%
34 | COc1cc(/C=N/NC(=O)CSCc2ccc([N+](=O)[O-])cc2)cc(OC)c1OC | 1.6%
35 | Cc1ccccc1NC(=O)C1CC(=O)N(c2ccccc2)C1 (configuration not stated) | 6.2%
36 | CCOC(=O)N1CCN(C(=O)Nc2ccc3nc4c5ccccc5c5ccccc5c4nc3c2)CC1 | 22.4%
37 | CCOc1cc(/C=C(\C#N)c2nc3ccccc3s2)ccc1O | 0%
38 | COc1cc(C(=S)N2CCOCC2)cc(OC)c1OC(=O)c1cccc([N+](=O)[O-])c1 | 70.4%
39 | CCOc1ccc(/C=C2/C(=O)NC(=O)N(c3ccc(OC)cc3)C2=O)c(OCC)c1 | -4%
40 | O=C1/C(=C\c2ccc(-c3cccc([N+](=O)[O-])c3)o2)SC(=S)N1CCc1ccccc1 | 114%
41 | COc1cc(C(=O)Nc2nc3ccc4ccccc4c3s2)cc(OC)c1OC | 6.6%
42 | O=C1C2=C(Nc3ccccc3SC2c2ccc3c(c2)OCO3)c2ccccc21 (configuration not stated) | -16.3%
